# Laboratory results published in PubChem BioAssay (NCATS).
# Where “and” joins values, the source holds several entries; their conditions need not be identical. Equal entries are not always repeated. Inconclusive results are not listed. Unmarked numbers belong to inactive results. Calls of active or inactive are those of the source. Calls follow the shape of the dose curve; as a rule, active = well fitted curve in the direction sought with a large enough effect; inconclusive = small, poorly fitted or top-dose-only effect, or another doubt; inactive = no such curve, though single readings can be large; an effect the other way counts as inactive or inconclusive.
# Test system: not listed separately
# Assay: NCATS anti-infectives library activity on HEK293 viability as a counter-qHTS vs the C. elegans viability qHTS (AID 1745854);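 also: HEK293 cells exposed to compounds for 24 hr before the viability read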; also: potency is read from the fitted curve at half-maximal effect
# Conditions: HEK293 viability counter-screen; series mostly up to 41.8 µM; activity change, negative = cytotoxicity: at the top concentration
# Method in brief: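 Compounds were acoustically plated (several concentrations, 1:5, final up to 41.7 uM), then 1500 HEK293 cells added per well and incubated 24 hr at 37C, 5% CO2. CellTiter-Glo was added and luminescence read after 10 min.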
# % is scaled to controls: 0 for no effect and ±100 for the full control effect.
SMILES,"activity change, negative = cytotoxicity [%]",Potency
CN(C)Cc1c(C(=O)NCCOc2ccc(C(=O)NO)cc2)oc2ccccc12,1.68,
COc1cccc2c(NCc3ccccc3)nc(-n3c(N)nc4ccccc43)nc12,,7.08 µM (active)
CC(C)[C@H](C(=O)Nc1ccc(C(=O)NO)cc1)c1ccccc1,1.62,
NC(=O)c1cccc2cn(-c3ccc([C@@H]4CCCNC4)cc3)nc12,0.62,
O=C(CCCCCCNC(=O)c1cnc(N(c2ccccc2)c2ccccc2)nc1)NO,1.02,
Nc1ccccc1NC(=O)c1ccc(CNC(=O)OCc2cccnc2)cc1,1.43,
COc1cc2c(cc1-c1c(C)noc1C)ncc1[nH]c(=O)n([C@H](C)c3ccccn3)c12,-12.8,

# Biological target: Glutathione peroxidase 1 (Homo sapiens) (UniProt P07203)
# Assay: Primary qHTS Assay for Inhibitors of Recombinant Selenoprotein Glutathione Peroxidase 1 (GPX1) (AID 1845191); also: nearly all actives have a fitted effect of over 65% in size
# Conditions: recombinant GPX1, GR-coupled NADPH fluorescence, 15 min; series mostly up to 48.8 µM; activity, negative = inhibition: at the top concentration; outcome: at the top concentration
# Method in brief: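 10 nM GPX1 + cpd, 30 min RT; start w/ 1 mM GSH, 0.5 mM cumene hydroperoxide, 0.5 mM NADPH, 100 nM GR, 0.01% BSA; buffer 50 mM Tris-HCl pH 7.5, 2 mM EDTA, 150 mM NaCl; Fl 340/450, 0 & 15 min.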
# Glutathione peroxidase 1 (Homo sapiens), sequence (P07203 whole entry, looked up): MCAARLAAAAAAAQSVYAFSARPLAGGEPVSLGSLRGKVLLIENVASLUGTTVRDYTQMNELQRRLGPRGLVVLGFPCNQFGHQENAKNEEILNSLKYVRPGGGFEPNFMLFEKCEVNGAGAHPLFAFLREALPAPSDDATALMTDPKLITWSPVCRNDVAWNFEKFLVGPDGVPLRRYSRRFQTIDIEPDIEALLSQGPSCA
SMILES,"activity, negative = inhibition",Potency,outcome
O=c1c2ccccc2nc2n1CCc1c-2[nH]c2ccccc12,3.53%,,
CN(C)Cc1c(C(=O)NCCOc2ccc(C(=O)NO)cc2)oc2ccccc12,,inactive,
CC(C)C[C@H](NC(=O)CNC(=O)c1cc(Cl)ccc1Cl)B(O)O,,,inactive
CC(C)(C)c1cc(C(C)(C)C)c(NC(=O)c2c[nH]c3ccccc3c2=O)cc1O,,inactive,
Nc1nc(-c2nn(Cc3ccccc3F)c3ncccc23)nc(N)c1N1CCOCC1,,,inactive [at 27.7 µM]
CN1c2cc(O)c(N=NC(N)=O)cc2CC1S(=O)(=O)O (configuration not stated),,inactive,
O=C(O)c1ccc2cc(-c3ccc(O)c(C45CC6CC(CC(C6)C4)C5)c3)ccc2c1,-22.6%,,
COc1cccc2c(NCc3ccccc3)nc(-n3c(N)nc4ccccc43)nc12,,,inactive
COc1c(OCCCN2CCOCC2)ccc2c3n(c(=NC(=O)c4cnc(N)nc4)nc12)CCN3,-31.4% [at 9.52 µM] and 3.3% [at 9.52 µM],,inactive [at 9.52 µM]
